From PubChem BioAssay
TGFb inhibitor: TGF-b pathway inhibition. HepG2 CAGA-GFP TGF-b/SMAD3 reporter, GFP fluorescence, 18 h; TGF-beta stimulated, 500 pg/mL final. Potency, µM (highest dose often 46.1 µM), most hits filed as inhibitors. 410,000 tested, 1.2% active. AID 588855; note: nearly all actives have a fitted effect of over 65% in size
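Cell-based qHTS in HEPG2 carrying a CAGA-GFP Smad reporter; compounds added before 500 pg/mL final TGF-beta, 18 h incubation at 37 degrees C, GFP fluorescence quantified per cell by imaging cytometry.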
HT1080NT lethal: kills 2HG-producing HT-1080-NT fibrosarcoma cells | HT-1080-NT fibrosarcoma viability, CellTiter-Glo ATP luminescence, 48 h | Potency, µM (series often up to 46.1 µM), usual class: cytotoxic | 360,000 tested, 1.6% active;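 note: NT is the 2HG producing partner of a matched IDH1 knockdown line; nearly all actives have a fitted effect of over 55% in size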
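Compounds were tested in concentration-response format on HT-1080-NT cells for 48 hours at 37 degrees C. Cell viability came from CellTiter-Glo luminescence; curves were classified by r2, response magnitude and activity.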
KB-V1 MDR tox: kills drug-selected multidrug resistant KB-V1 cells. KB-V1 MDR cells viability, CellTiter-Glo, 72 h. Potency, µM (series often up to 46.1 µM), hits mostly cytotoxic. 400,000 tested, 3.4% active. AID 1347076; note: nearly all actives have a fitted effect of over 60% in size
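qHTS viability screen in drug-selected KB-V1 MDR cells: 72 h compound treatment at 37 degrees C, ATP luminescence end point.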
HT1080 IDH1KD tx: HT-1080 IDH1 knockdown cell toxicity (counter line); HT-1080 IDH1 knockdown viability, ATP luminescence, 48 h; Potency, µM (highest dose often 46.1 µM), hits mostly cytotoxic; 360,000 tested, 2% active; AID 686971
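After a 2 h attachment period, IDH1KD HT-1080 cells took pin-transferred compound for 48 h at 37 °C; ATP-based luminescence after 10 min room-temperature reagent incubation reported viability.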
HepG2 tox: counter-screen for TGF-b inhibitors: cytotoxicity in HepG2 cells | HepG2 CAGA-GFP viability, ATP luminescence, 18 h | Potency, µM (titrated, usually from 46.1 µM), most hits filed as cytotoxic | 410,000 tested, 0.76% active
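CellTiter-Glo luminescence gave cytotoxicity after 18 hours at 37 degrees C. The cells were HepG2 CAGA-GFP in 1% FBS DMEM, stimulated with 500 pg/mL TGF-beta after compound addition. %Activity was normalised to no-cell wells (complete cell-killing) and DMSO (no toxicity), and curves were fitted and classified.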
KB-3-1 cytotox: KB-3-1 parental cell cytotoxicity. KB-3-1 viability, CellTiter-Glo ATP luminescence, 72 h. 400,000 tested, 1.4% active. Potency, µM (series often up to 46.1 µM), hits mostly cytotoxic; note: nearly all actives have a fitted effect of over 60% in size
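Cells are dispensed, compounds pinned in, plates held at 37 °C for 72 h, then CellTiter-Glo is added and luminescence read after 10 minutes. Cell line: parental KB-3-1 in phenol-red-free DMEM, 10% FBS.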
A number is an active result. Only some compounds are listed: those with a hit (about 6.6% of all), similar ones and a draw of the others. Calls come from the whole dose curve; as a rule, active = well fitted curve in the direction sought with a large enough effect; inconclusive = small, poorly fitted or top-dose-only effect, or another doubt; inactive = no such curve, though single readings can be large; an effect the other way counts as inactive or inconclusive.

`CCCn1ccc2c(OCC(=O)Nc3ccc(NC(C)=O)cc3)cccc2c1=O` gave TGFb inhibitor inactive, HT1080NT lethal inactive, KB-V1 MDR tox inactive, HT1080 IDH1KD tx inactive, HepG2 tox inactive and KB-3-1 cytotox inactive.
O=C(N/N=C/c1ccc(O)cc1)c1ccc(COc2cc(Cl)ccc2Cl)o1 was read as TGFb inhibitor inconclusive, HT1080NT lethal inconclusive, KB-V1 MDR tox inactive, HT1080 IDH1KD tx inconclusive, HepG2 tox inactive and KB-3-1 cytotox inactive.
Screening N/C(=N\c1nc(CSc2nc3ccccc3s2)cc(=O)[nH]1)Nc1ccc(F)cc1 returned TGFb inhibitor inactive, HT1080NT lethal inconclusive, KB-V1 MDR tox inactive, HT1080 IDH1KD tx inactive, HepG2 tox inactive and KB-3-1 cytotox 12µM.
Screening CCC(=O)Nc1ccc(/C(C)=N/NC(=O)c2c(Br)c(C)nn2C)cc1 returned TGFb inhibitor inconclusive, HT1080NT lethal inactive, KB-V1 MDR tox 7.31µM, HT1080 IDH1KD tx inactive, HepG2 tox inactive and KB-3-1 cytotox inactive.
Screening Cc1ccccc1-n1cc(-c2ccccc2)nc1SCC(=O)Nc1ccc(F)cc1 returned TGFb inhibitor inconclusive, KB-V1 MDR tox inactive, HepG2 tox inactive and KB-3-1 cytotox inactive.
For CCC(=O)N1CCCc2cc(S(=O)(=O)N3CCC(C(=O)Nc4ccccc4CC)CC3)ccc21 the results were TGFb inhibitor inactive, KB-V1 MDR tox inconclusive, HepG2 tox inactive and KB-3-1 cytotox inactive.
Nc1nn(-c2ccccc2)nc1C(=O)OCc1ccccc1Br was read as TGFb inhibitor inactive, KB-V1 MDR tox inactive, HepG2 tox inactive and KB-3-1 cytotox inactive.
COc1ccc2[nH]c3c(=O)n4c(nc3c2c1)SCC4 was read as TGFb inhibitor inactive, HT1080NT lethal inactive, KB-V1 MDR tox inactive, HT1080 IDH1KD tx inactive, HepG2 tox inactive and KB-3-1 cytotox inactive.
O=C1[C@H](Cc2ccccc2)NC/C=C\C[C@@H](c2ccc(Cl)cc2)N1Cc1ccccc1 was read as TGFb inhibitor inconclusive, KB-V1 MDR tox inconclusive, HepG2 tox 8.9µM and KB-3-1 cytotox inconclusive.
`COc1ccc(C(=O)Nc2ccc(C(=O)OCC(=O)c3ccccc3)cc2)cc1` gave TGFb inhibitor inactive, HT1080NT lethal inactive, KB-V1 MDR tox inactive, HT1080 IDH1KD tx inactive, HepG2 tox inactive and KB-3-1 cytotox inactive.
For CCN(CC)S(=O)(=O)c1ccc(N2CCOCC2)c(NC(=O)C23CC4CC(CC(Cl)(C4)C2)C3)c1 the results were TGFb inhibitor inactive, HT1080NT lethal inactive, KB-V1 MDR tox 23.1µM, HT1080 IDH1KD tx inactive, HepG2 tox inactive and KB-3-1 cytotox inactive.
For COc1cc(/C=C/C(=O)c2ccc(C)c([N+](=O)[O-])c2)cc(OC)c1O the results were TGFb inhibitor 12.6µM, HT1080NT lethal inconclusive, KB-V1 MDR tox inconclusive, HT1080 IDH1KD tx inconclusive, HepG2 tox inactive and KB-3-1 cytotox inactive.
Screening C=CC[C@H](CC(=O)N(CCO)Cc1ccccc1)C(=O)N[C@H](COC(=O)[C@@H](CC=C)Cc1ccc(F)cc1)Cc1ccccc1 returned TGFb inhibitor inconclusive, HT1080NT lethal 16.4µM, KB-V1 MDR tox inconclusive, HT1080 IDH1KD tx inconclusive, HepG2 tox inactive and KB-3-1 cytotox inconclusive.
`Cc1nnc(N2CCC(C(=O)NC(C)C)CC2)c2nn(-c3ccccc3)c(C)c12` gave TGFb inhibitor inactive, KB-V1 MDR tox inactive, HepG2 tox inactive and KB-3-1 cytotox inactive.
`CSc1ccc(-c2cc(=O)c3ccccc3o2)cc1` gave TGFb inhibitor inactive, HT1080NT lethal inconclusive, KB-V1 MDR tox inactive, HT1080 IDH1KD tx inconclusive, HepG2 tox inactive and KB-3-1 cytotox inactive.
For COC(=O)c1ccc(C(=O)OC)c(NC(=S)N2CC(C)CC(C)C2)c1 (centres undefined) the results were TGFb inhibitor inactive, HT1080NT lethal inactive, KB-V1 MDR tox 14.6µM, HT1080 IDH1KD tx inactive, HepG2 tox inactive and KB-3-1 cytotox inactive.
